Screening results deposited in PubChem by National Center for Advancing Translational Sciences (NCATS).
AmpC inh detg – qHTS Inhibitors of AmpC Beta-Lactamase (assay with detergent); Potency, µM (titrated, usually from 114 µM), without a hit: at the top dose activity change, negative = inhibition, most hits filed as inhibitors; 0.041% of 370,000 active; AID 485294, 2010; AmpC hydrolysis of nitrocefin, absorbance 480 nm, 0.01% Triton; P00811;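 further: 0% = no-compound wells and -100% = no-enzyme wells; nearly all actives have a fitted effect of over 25% in size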
Target sequence (P00811 whole entry, looked up): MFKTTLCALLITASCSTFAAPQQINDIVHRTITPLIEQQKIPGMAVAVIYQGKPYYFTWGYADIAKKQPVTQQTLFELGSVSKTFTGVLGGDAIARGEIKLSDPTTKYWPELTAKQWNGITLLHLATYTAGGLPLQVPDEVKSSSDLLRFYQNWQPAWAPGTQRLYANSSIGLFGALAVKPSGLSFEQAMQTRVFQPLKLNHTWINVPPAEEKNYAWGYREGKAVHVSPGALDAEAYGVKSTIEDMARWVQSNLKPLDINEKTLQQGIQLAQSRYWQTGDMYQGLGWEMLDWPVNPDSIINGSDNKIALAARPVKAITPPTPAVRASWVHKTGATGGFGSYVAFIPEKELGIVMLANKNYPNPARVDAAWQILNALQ
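20 mM phosphate pH 7.0 + 0.01% (detergent screen) or 0.0001% Triton X-100; 5.3 nM AmpC reagent; cpd preinc 15 min RT; nitrocefin (800 uM stock) to start; A480 q20 s × 4 min; Activity was normalised to no-enzyme and no-compound control wells.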
FMDV inh – High Throughput Screening for Foot and Mouth Disease Virus Antivirals. Potency, µM (highest dose often 57.9 µM), without a hit: top-dose activity change, negative = inhibition, usual class: inhibitors. FMDV antiviral cell-based qHTS. 1.2% of 410,000 active; calls by dose curve; tested in HEK293T cells; further: read-out not given here; nearly all actives have a fitted effect of over 45% in size
AmpC no deterg – qHTS Inhibitors of AmpC Beta-Lactamase (assay without detergent); AmpC nitrocefin hydrolysis, absorbance 480 nm, 0.0001% Triton; Potency, µM (doses to about 57.1 µM), for the others: top-dose activity change, negative = inhibition, most hits filed as inhibitors; 0.52% of 330,000 active; AID 485341, 2010;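 further: plate controls were no compound for no effect and no enzyme for full effect; nearly all actives have a fitted effect of over 20% in size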
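AmpC (5.3 nM in the dispensed reagent) in 20 mM phosphate pH 7.0 with 0.01% (detergent screen) or 0.0001% Triton X-100 was preincubated with compounds for 15 min at room temperature. Nitrocefin was then added from an 800 uM solution, and hydrolysis was followed at 480 nm.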
Sm TGR inh – qHTS Assay for the Inhibitors of Schistosoma Mansoni Peroxiredoxins. Schistosoma mansoni thioredoxin glutathione reductase (TGR), Q962Y6. 3% of 360,000 active. Potency, µM (highest dose often 114 µM), inactives show at the highest dose activity change, negative = inhibition, usual class: inhibitors. purified TGR, DTNB reduction, TNB absorbance 405 nm; further: nearly all actives have a fitted effect of over 60% in size
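Kinetic colorimetric format: TGR-catalysed, NADPH-driven DTNB reduction monitored via TNB absorbance. Enzyme dispensed at 20 nM; compound exposure 15 min at room temperature before reaction start.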
AMA1 RON2 block – qHTS for Inhibitors of AMA1-RON; Towards Development of Antimalarial Drug Lead: Primary Screen; Potency, µM (top dose mostly 58.2 µM), for the others: at the highest dose activity change, negative = inhibition, hits mostly inhibitors; AlphaScreen AMA1-biotinylated RON2 peptide binding; 0.2% of 360,000 active;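 further: 0% = vehicle wells and -100% = peptide control; nearly all actives have a fitted effect of over 45% in size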
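AMA1 (3D7) with his tag at 25 nM final met compounds first, then biotinylated RON2 peptide at 25 nM; detection used donor plus acceptor beads, 10 µg/mL apiece, read by AlphaScreen after 30 min at room temperature.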
Starred values were filed as active, the others as inactive; ? = inconclusive; / = no result given; [ ] = dose if it differs, or a comment. The list is not random: actives were taken first. Their share in the collection is about 4.1%. Unless noted, the call rests on the fitted dose curve; in most records, active means well fitted curve in the direction sought with a large enough effect; inconclusive means small, poorly fitted or top-dose-only effect, or another doubt; inactive means no such curve, though single readings can be large; an effect the other way counts as inactive or inconclusive. Unless noted, on the % scale 0 is the no-effect control and ±100 the full control effect; potency means the concentration at half of the fitted maximal effect.

SMILES	AmpC inh detg	FMDV inh	AmpC no deterg	Sm TGR inh	AMA1 RON2 block
CC(C)C(=O)Nc1cccc(COc2ccc(CN(Cc3ccccc3)C(=O)OC(C)(C)C)cc2)c1	/	11.2µM*	/	/	7.0%
COc1ccc2oc(-c3cccc(NC(=O)c4sc5c([N+](=O)[O-])cccc5c4Cl)c3)nc2c1	-2.2%	-1.9%	/	-6.7%	/
C=CCN1C(=O)/C(=C/c2ccsc2)SC1=S	0.8%	5.0%	-15.0%	-4.0%	3.5%
O=C(/C=C\Nc1ccccn1)c1ccccc1	-14.2%	-81.1%	-4.9%	-3.3%	-0.8%
CCOc1c(Cl)cc(CNc2ccc(N3CCCC3)cc2)cc1OC	?	-15.5%	-17.3%	12.6µM*	-10.6%
CC(=O)n1cc(N(C(=O)CCl)c2ccc(C)cc2)c2ccccc21	-5.7%	14.1µM*	52.8%	0.708µM*	-0.4%
COc1ccc(NC(=O)CSc2nc3ccccc3nc2Cc2ccc(C)cc2)cc1Cl	-5.7%	-0.4%	/	1.0%	/
CCN(CCCNC(=O)c1nn(-c2ccc(OC)cc2)c(=O)c2c1c1ccccc1n2C)c1ccccc1	2.0%	-21.5%	/	11.3%	/
Cc1sc(N)nc1-c1ccc2c(c1)OCCO2	6.5%	50.3%	-13.1%	9.7%	-0.6%
Cc1ccc(CNC(=O)c2ccc(CS(=O)(=O)Cc3ccc(C)cc3)o2)cc1	3.8%	-21.5%	/	6.3%	/
Cn1c(SCC(=O)Nc2ccc(F)cc2)nnc1-c1cccnc1	?	-10.5%	31.6µM*	-19.4%	-1.0%
COc1ccc(C)cc1NC(=O)c1ccc(NS(=O)(=O)c2cccc3cccnc23)cc1	-3.7%	3.9%	-19.8%	5.5%	31.5%
CCOc1ccc(N(C)S(=O)(=O)c2cc(-c3cc(C)no3)ccc2OC)cc1	1.8%	-14.8%	58.4%	21.7%	-5.4%
COc1cc(C(=O)OCC(=O)Nc2ccc(SC(F)F)cc2)cc(OC)c1OC	-2.5%	35.5µM*	3.8%	-2.1%	19.1%
Nn1cnc2c(c1=O)C1(CCCCC1)Cc1ccccc1-2	-2.8%	?	-5.5%	8.1%	9.0%
C#CCNC(=O)C1=C[C@@H](C2CCCCC2)C[C@@H](OCc2ccc(CO)cc2)O1	5.2%	-7.8%	39.1%	22.4µM*	-1.2%
C[C@@H]1O[C@@H](OC[C@H]2O[C@@H](Oc3c(-c4ccc(OCCO)c(OCCO)c4)oc4cc(OCCO)cc(O)c4c3=O)[C@H](O)[C@@H](O)[C@@H]2O)[C@H](O)[C@H](O)[C@H]1O	/	-2.7%	/	/	/
CC(C)CC(NC(=O)C(Cc1ccc(OCc2ccccc2)cc1)NC(=O)OC(C)(C)C)C(N)=O (stereo not drawn)	3.0%	7.2%	7.08µM*	0.9%	20.2%
CCOc1ccc(CN2CCc3nc(N4CCN(c5ccccn5)CC4)ncc3C2)cc1OC	3.8%	12.6µM*	/	-17.5%	/
CC(C)Cn1c(N)c(C(=O)CSc2ccc3c(c2)OCCO3)c(=O)n(C)c1=O	-2.1%	11.2µM*	-22.0%	4.6%	-3.6%
O=C(NC[C@@H]1CCCN2CCCC[C@H]12)c1cnn(-c2nccc(-c3cc4ccccc4o3)n2)c1C1CC1	/	-7.4%	/	/	/
C[C@@H](CN1C2=NC[C@H](C)N2C[C@H]1Cc1ccc(O)cc1)NC(=O)CCC1CCCCC1	5.8%	3.8%	1.9%	?	-1.1%
Cc1cc2c(c(-c3cnccn3)c1)OC(CNC(=O)c1ccccc1C(F)(F)F)C2 (stereo not drawn)	/	-8.8%	/	/	/
O=C(O)c1ccc2c(c1)C(=O)N(c1cccc(C(=O)/C=C/c3ccccc3)c1)C2=O	-5.7%	25.1µM*	-26.3%	25.1µM*	5.7%
CSc1nc(O)c(C(c2ccccc2)c2c(O)nc(SC)[nH]c2=O)c(=O)[nH]1	4.8%	6.2%	-1.4%	7.94µM*	1.5%
SMILES	AmpC inh detg	FMDV inh	AmpC no deterg	Sm TGR inh	AMA1 RON2 block
COc1cc(CNCCCN2CCOCC2)cc(Br)c1OCc1ccc(Cl)cc1	8.4%	39.8µM*	25.2%[2.29 µM]	6.3%	-14.8%
C=CCN=C1NN=C(c2ccc3c(c2)OCCO3)CS1	?	8.91µM*	-21.6%[11.4 µM]	-14.4%	12.2%
COC(=O)CN1C(C(=O)c2ccccc2)=C(OC(=O)c2ccccc2)c2ccccc2S1(=O)=O	-0.5%	-23.2%	/	-18.6%	/
COc1ccc(C[C@@H]2CN3C(=NC[C@@H]3C)N2C[C@H](C)NC(=O)c2ccc(C)c(Br)c2)cc1	6.7%	-6.2%	17.7%	22.4µM*	-24.0%
CCOC(=O)C1C(c2cccs2)NC(=O)N(C)C1(O)C(F)(F)F (stereo not drawn)	2.1%	-4.0%	-12.9%	-16.9%	0.0%
Cc1ccc2c(c1)CN(CCNC(=O)c1cc3ccccc3oc1=O)CC(C)O2 (stereo not drawn)	/	0.0%	/	/	/
COc1ccccc1CCNC(=O)C(=O)NCC(c1cccs1)S(=O)(=O)c1cccs1 (stereo not drawn)	-0.2%	?	/	?	/
CCOc1ccc(Cl)cc1-c1cc(C(=O)Nc2cc(OC)c(OC)c(OC)c2)[nH]n1	/	-16.4%	/	/	-12.0%
CCOC(=O)c1cc(S(=O)(=O)Nc2ccc(OC)cc2OC)cn1C	2.0%	11.5%	0.4%	56.2µM*	0.0%
C=CCNC(=S)N1CCN(CCN=CC2=C(O)CC(c3cccs3)CC2=O)CC1 (stereo not drawn)	?	-6.7%	82.7%	-7.2%	37.0%
COc1ccc(-c2nc(CSCC(=O)N3CCN(c4ccc(F)cc4)CC3)c(C)o2)cc1	-11.8%	12.6µM*	/	-0.5%	/
Cc1ccc(S(=O)(=O)N2CCN(Cc3nnc(-c4c(-c5ccccc5)noc4C)o3)CC2)cc1	1.1%	39.8µM*	236.8%	-3.0%	3.0%
O=C(c1ccco1)N1CCN(Cc2cc(=O)oc3cc(O)ccc23)CC1	-15.0%	-11.5%	-27.5%	44.7µM*	-0.6%
COc1ccccc1CNC(=O)C1CCCC1	8.2%	9.0%	-14.3%	7.2%	36.1%
CCc1ccc(-n2c(SCC(=O)NC(C)CC)nc3n[nH]c(C)c3c2=N)cc1 (stereo not drawn)	1.6%	-18.1%	/	12.8%	/
CN(C)c1ccc(C(=O)/C=C/c2ccco2)cc1	?	-9.8%	-35.0%	44.7µM*	-14.4%
COc1ccc(CC(=O)OCC(=O)NCc2ccco2)cc1OC	-16.2%	-4.5%	-9.1%	39.8µM*	20.1%
N#CC1=C(N)Oc2c(ccc3cccnc23)C1c1cccnc1 (stereo not drawn)	1.1%	-20.6%	-8.3%	20µM*	-38.3%
COc1cccc(C(=O)NC(C)c2nnc3n2CCN(CC=C(C)C)CC3)c1 (stereo not drawn)	/	-5.4%	/	/	/
COc1ccccc1CNC(=O)c1ccc(CS(=O)(=O)c2ccc(C)cc2)o1	2.9%	-13.1%	-20.4%	35.5µM*	-7.1%
O=C(NCCc1ccc(Cl)cc1)C(=O)NCC(c1cccs1)S(=O)(=O)c1cccs1 (stereo not drawn)	3.7%	?	/	25.1µM*	/
